High-throughput results (PubChem)
Hits are enriched below; roughly 1.3% of the tested compounds scored in any of these assays.
AmpC no deterg – blocks E. coli AmpC beta-lactamase in detergent-free assay. 330,000 compounds, 0.52% hits. AID 485341. Potency, µM (doses to about 57.1 µM), inactives show top-dose activity change, negative = inhibition, usual class: inhibitors. P00811. AmpC nitrocefin hydrolysis, absorbance 480 nm, 0.0001% Triton;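 note: plate controls were no compound for no effect and no enzyme for full effect; nearly all actives have a fitted effect of over 20% in size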
Target sequence (P00811 whole entry, looked up): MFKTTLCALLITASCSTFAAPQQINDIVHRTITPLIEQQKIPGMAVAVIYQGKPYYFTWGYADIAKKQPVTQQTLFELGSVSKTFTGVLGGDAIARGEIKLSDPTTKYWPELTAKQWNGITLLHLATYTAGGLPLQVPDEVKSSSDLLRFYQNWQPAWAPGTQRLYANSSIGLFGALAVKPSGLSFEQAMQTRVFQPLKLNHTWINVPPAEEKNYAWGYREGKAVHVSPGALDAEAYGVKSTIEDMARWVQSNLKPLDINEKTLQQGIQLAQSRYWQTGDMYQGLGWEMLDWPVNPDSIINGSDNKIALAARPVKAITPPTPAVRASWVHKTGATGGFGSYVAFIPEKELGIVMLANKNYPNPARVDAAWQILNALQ
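AmpC (5.3 nM in the dispensed reagent) in 20 mM phosphate pH 7.0 with 0.01% (detergent screen) or 0.0001% Triton X-100 was preincubated with compounds for 15 min at room temperature. Nitrocefin was then added from an 800 uM solution, and hydrolysis was followed at 480 nm.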
AmpC detergent – blocks E. coli AmpC beta-lactamase in detergent assay. AmpC hydrolysis of nitrocefin, absorbance 480 nm, 0.01% Triton. Potency, µM (series often up to 114 µM), inactives show at the top dose activity change, negative = inhibition, most hits filed as inhibitors. 370,000 compounds, 0.041% hits. AID 485294;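 note: 0% = no-compound wells and -100% = no-enzyme wells; nearly all actives have a fitted effect of over 25% in size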
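AmpC (5.3 nM in the dispensed reagent) in 20 mM phosphate pH 7.0 with 0.01% (detergent screen) or 0.0001% Triton X-100 was preincubated with compounds for 15 min at room temperature. Nitrocefin was then added from an 800 uM solution, and hydrolysis was followed at 480 nm.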
SARS PLP yeast – blocks SARS-CoV papain-like protease in a yeast assay | Potency, µM (top dose mostly 32.9 µM), for inactives: at the highest dose activity, positive = growth rescue, hits mostly activators | S. cerevisiae expressing SARS-CoV PLpro, growth rescue | 330,000 compounds, 0.19% hits; calls by dose curve; note: 0% is about no effect; nearly all actives have a fitted effect of over 55% in size
VACV mCherry inh – inhibitors of vaccinia virus infection (mCherry reporter signal); Vaccinia virus mCherry reporter infection, fluorescence; Potency, µM (highest dose often 36.5 µM), inactives show at the highest dose activity change, negative = inhibition, usual class: inhibitors; 310,000 compounds, 0.63% hits; AID 720579; calls by dose curve; tested in A549 cells; note: % is set by controls: 0 for no effect and ±100 for the full control effect; nearly all actives have a fitted effect of over 35% in size
Vaccinia Venus – vaccinia inhibition (Venus reporter); Vaccinia virus Venus reporter expression, fluorescence; Potency, µM (top dose mostly 36.5 µM), for the others: at the highest dose activity change, negative = inhibition, actives largely listed as inhibitors; 330,000 compounds, 0.46% hits; calls by dose curve; tested in A549 cells; note: % is set by controls: 0 for no effect and ±100 for the full control effect; nearly all actives have a fitted effect of over 30% in size
AMA1-RON2 inh – inhibitors of Plasmodium falciparum AMA1-RON2 interaction; AlphaScreen AMA1-biotinylated RON2 peptide binding; Potency, µM (titrated, usually from 58.2 µM), for inactives: at the highest dose activity change, negative = inhibition, hits mostly inhibitors; 360,000 compounds, 0.2% hits; AID 720542;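 note: 0% = vehicle wells and -100% = peptide control; nearly all actives have a fitted effect of over 45% in size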
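AMA1 (3D7) with his tag at 25 nM final met compounds first, then biotinylated RON2 peptide at 25 nM; detection used donor plus acceptor beads, 10 µg/mL apiece, read by AlphaScreen after 30 min at room temperature.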
Starred values were filed as active, the others as inactive; i = inactive; ? = inconclusive; . = not tested or not shown; [ ] = dose if it differs, or a comment. Unless noted, calls come from the whole dose curve; as a rule, active = well fitted curve in the direction sought with a large enough effect; inconclusive = small, poorly fitted or top-dose-only effect, or another doubt; inactive = no such curve, though single readings can be large; an effect the other way counts as inactive or inconclusive. Potency is the fitted concentration of half-maximal effect.

SMILES	AmpC no deterg	AmpC detergent	SARS PLP yeast	VACV mCherry inh	Vaccinia Venus	AMA1-RON2 inh
O=C(Nc1nc(-c2ccccc2)c(-c2ccccc2)o1)c1ccc(F)cc1	-50%	-10%	-21%	?	?	99%
Cc1ccccc1OCc1ccc(-c2nc(C#N)c(NCCCN(C)C)o2)o1	.	5%	.	-12%[7.34 µM]	-12%[7.34 µM]	.
CC(C)(C)NCC(=Cc1ccccc1)C(=O)c1ccccc1	.	.	.	10µM*	?	-4%
O=S(=O)(c1ccc(-c2csc(Nc3ccc(F)cc3)n2)cc1)N1CCCC1	8.9µM*	-3%	8%	-7%	?	-4%
Cc1cccc(OCCCC(=O)NC(C)C)c1	-10%	6%	-1%	.	11µM*	-7%
COc1ccc(Br)cc1/C=N/N1C(=O)CSC1=S	28µM*	?	-2%	i	17%	57%
COc1ccc(OC)c(CNc2ncc(-c3cccc([N+](=O)[O-])c3)n2C)c1	-7%	?	-6%	.	.	14µM*
COC(=O)c1c(C)oc2ccc(N(C(=O)c3ccncc3)S(=O)(=O)c3ccc(C)cc3)cc12	86%	?	-12%	10µM*	?	-3%
O=C(c1ccccc1)N1N=C(c2ccccc2)CC1c1ccccc1O (stereo not given)	?	-3%	-4%	-25%	-12%	-1%
Oc1ccc(-c2cnccn2)cc1CN1CCN(C2CCCCC2)CC1	.	.	.	-9%	5%	.
Cc1nc([N+](=O)[O-])c(Br)n1CC(=O)c1ccc(Br)cc1	-6%	?	-33%	.	.	0%
COc1ccc(OC)c(NC(=O)Nc2ccc3c(c2)CCC3)c1	8.9µM*	-6%	-12%	.	.	-14%
O=C(NCCc1nnc2n1CCN(Cc1ccc(F)cc1)CC2)c1ccco1	.	.	.	-3%	-14%	.
Cc1ccc(NC(=O)CN(C)Cc2cccs2)cc1Cl	-12%	?	-4%	-3%	-2%	-15%
CCOC(=O)C(C)Oc1cccc2c(=O)n(CC(=O)Nc3ccc(OCC)cc3)ccc12 (stereo not given)	-4%	?	-3%	0%	-6%	-2%
O[C@@H]1[C@@H](O)C=C2CCN3Cc4cc5c(cc4[C@H]1C23)OCO5 (stereo not given in full)	-16%	?	.	?	4µM*	5%
COc1cc(CNC(=O)c2cnn(-c3ncc4c(n3)-c3ccccc3CC4)c2C)cc(OC)c1OC	.	.	.	?	-28%	.
CCCCCCCCCCCC[n+]1ccc(C)c2ccccc21	.	.	.	-11%	-9%	.
Cc1ccc2c(=O)c(C(=O)c3cccc(Cl)c3)cn(CC(=O)Nc3ccc4c(c3)OCCO4)c2n1	.	6%	.	-25%	-5%	.
CC1CCc2nn(CC(=O)N3CCCCCC3)cc2C1 (stereo not given)	0.56µM*	-3%	-8%	.	.	0%
COc1ccc(N(CC(=O)N2CCCCC2)S(=O)(=O)c2ccccc2)c(OC)c1	8.9µM*	3%	11%	-13%	3%	-1%
Cc1ccc(NS(=O)(=O)c2ccc(C(=O)N3CCCC(C(F)(F)F)C3)cc2)cc1 (stereo not given)	35µM*	?	-1%	i	-12%	9%
CS(=O)(=O)Nc1ccc(C(=O)Nc2ccccc2C(=O)N2CCCC2)cc1	-9%	4%	16µM*	.	.	-3%
COC(=O)C1=C(c2cccc(OCc3ccccc3)c2)C[C@@H]2CC[C@H]1N2C(=O)NCc1ccc(N(C)C)cc1	2%	-2%	4%	-27%	?	11µM*
Cc1cc(C)c2sc(NC(=O)c3ccc([N+](=O)[O-])o3)nc2c1	-30%	-15%	-33%	?	11µM*	-2%
SMILES	AmpC no deterg	AmpC detergent	SARS PLP yeast	VACV mCherry inh	Vaccinia Venus	AMA1-RON2 inh
CCC(SC1=NCCS1)C(=O)Nc1nnc(-c2ccccc2OC)s1 (stereo not given)	10µM*	1%	-2%	?	?	23%
CC(C)c1ccc2[nH]c(O)c(N=NC(=O)c3cccc(S(=O)(=O)N4CCCCC4)c3)c2c1	6.3µM*	-3%	-15%	?	-25%	0%
CCc1cccc2c(C(=O)COC(=O)c3ccccc3)c[nH]c12	-31%	?	7%	-6%	-7%	-7%
COC(=O)C1C(=O)c2c([nH]c(C(=O)OCC3CCCO3)c2C)CC1C (stereo not given)	10µM*	?	0%	-5%	-9%	13%
CC(C)(C)c1ccc(C2CC2C(=O)N/N=C\c2ccc[nH]2)cc1 (stereo not given)	-40%	8%	-3%	?	4µM*	-10%
CC(=O)Nc1ccc(NC(=O)Nc2ccc3c(c2)N(C)C(=O)CS3)cc1	-48%	2%	0%	i	-2%	3%
CC(=O)Oc1ccc(-c2ccc(C(=O)Nc3cccc(S(=O)(=O)N4CCOCC4)c3)cc2)cc1	24%	0%	3%	16µM*	?	-3%
COc1cc(/C=C/c2ccc3cccc(O)c3n2)cc(OC)c1OC	18%	-7%	1%	8.9µM*	-22%	103%
OC1C=C2CCN3Cc4cc5c(cc4C(C1O)C23)OCO5 (stereo not given)	.	.	.	?	7.1µM*	.
C=CCN(CC=C)S(=O)(=O)c1ccc(NC(=S)NC(=O)c2ccco2)cc1	35µM*	-13%	-4%	.	?	8%
Cn1c(SCC(=O)N2c3ccccc3Sc3ccccc32)nc2ccccc21	-8%	?	-5%	-21%	-11%	2%
COc1cc(O)c(C(CCN2CCOCC2)c2ccc(N(C)C)cc2)c(OC)c1 (stereo not given)	51%	7%	1%	?	-14%	20µM*
Cc1ccc(C)c2c(C)ccnc12	.	.	.	-11%	-8%	.
C(=N\n1cnc2ccccc21)/c1cccnc1	-13%	4%	10%	.	.	-5%
CC[C@H](C)[C@@H]1NC(=O)[C@H]([C@@H](C)CC)NC(=O)[C@@H](CC(C)C)NC(=O)[C@H](Cc2ccccc2)NC(=O)[C@H](Cc2ccccc2)NC(=O)[C@@H]2CCCN2C(=O)[C@@H]2CCCN2C(=O)[C@H](C(C)C)NC(=O)[C@H](CC(C)C)NC1=O	54%	.	-4%	-18%	?	-4%
COc1cccc(CCNc2ncnc3sc(C(=O)N4CCOCC4)c(C)c23)c1	.	.	.	i	-15%	.
Cc1cccc(CNC(=O)c2cnn(-c3ncc(C)c(-c4cccs4)n3)c2C2CC2)n1	.	.	.	-14%	5%	.
Cc1cc(/C=C(\C#N)C(=O)NCCc2c[nH]c3ccccc23)c(C)n1C	25µM*	-6%	6%	.	.	-4%
C=C(C)COc1ccc(-c2[nH]ncc2Oc2ccccc2OC)c(O)c1	.	-5%	.	?	?	15%
O=C(NC(=S)Nc1ccc2c(c1)OCCO2)c1ccc(F)cc1Cl	-10%	79µM*	6%	.	.	86%
